Compounds with a hit are over-represented: about 2.5% of the library has one in this group of screens.
Cruzain Triton – cruzain (T. cruzi) inhibition with detergent | AID 1478 | P25779 | Potency, µM, hits mostly inhibitors | purified cruzain, Z-FR-AMC fluorescence, 0.01% Triton | actives 0.43% (n = 200,000); note: nearly all actives have a fitted effect of over 40% in size
Target sequence (P25779 123-467 limits assumed): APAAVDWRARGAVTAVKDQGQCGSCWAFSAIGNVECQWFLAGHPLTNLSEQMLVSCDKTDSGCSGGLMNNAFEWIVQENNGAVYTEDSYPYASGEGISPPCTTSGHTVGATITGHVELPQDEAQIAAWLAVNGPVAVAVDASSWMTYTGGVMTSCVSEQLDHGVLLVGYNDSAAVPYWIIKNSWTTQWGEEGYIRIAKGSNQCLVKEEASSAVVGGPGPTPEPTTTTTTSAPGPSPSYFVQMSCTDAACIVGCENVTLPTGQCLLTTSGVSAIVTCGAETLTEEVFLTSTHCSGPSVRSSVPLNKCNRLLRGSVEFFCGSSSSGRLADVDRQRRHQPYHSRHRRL
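Read-out: AMC fluorescence (360 nm excitation, 450 nm emission), four reads over 2 min, first-to-third difference used. Conditions: cruzain 1.5 nM, Z-FR-AMC 2 uM, pH 5.5 acetate, 5 mM DTT, 0.01% Triton X-100.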
Cruzain noTriton – inhibitors of Trypanosoma cruzi cruzain without detergent; Potency, µM, usual class: inhibitors; P25779; actives 2.3% (n = 200,000); purified cruzain, Z-FR-AMC fluorescence, no detergent; note: nearly all actives have a fitted effect of over 40% in size
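Detergent-free condition (0.00005% Triton X-100) in acetate buffer pH 5.5 with DTT. 1.5 nM enzyme and compound were pre-mixed 15 min, then 2 uM Z-FR-AMC substrate added; reaction progress from fluorescence change between first and third reads (60 s).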
Large screens that a line does not name were inactive. Calls come from the whole dose curve; as a rule, active = well fitted curve in the direction sought with a large enough effect; inconclusive = small, poorly fitted or top-dose-only effect, or another doubt; inactive = no such curve, though single readings can be large; an effect the other way counts as inactive or inconclusive.

CCOc1ccccc1CNC(=O)c1sc2ncccc2c1-n1cccc1	none
CN1CCC[C@@H](CC2c3ccccc3Sc3ccccc32)C1	none
C=CCn1c(SCC(=O)NCc2ccco2)nc2sc3c(c2c1=O)CCCC3	none
CCc1ccc(NC(=O)CSc2nc3n[nH]c(C)c3c(=N)n2-c2ccccc2C)cc1	none
CCCCOc1ccc(-c2nnn(CC(=O)c3c[nH]c4ccccc34)n2)cc1	Cruzain noTriton 7.94µM
COc1ccc2cc(/C=N/NC(=O)c3ccc(CN(c4cccc(Cl)c4Cl)S(C)(=O)=O)cc3)c(Cl)nc2c1	Cruzain noTriton 25µM
Cc1c(Cl)cccc1-n1nnc(-c2nc(-c3ccc4c(c3)OCO4)no2)c1C	none
CC(C)CC(NC(=O)c1ccc(Cl)cc1)C(=O)OCC(=O)c1ccc2c(c1)NC(=O)CO2 (configuration not stated)	Cruzain noTriton 20µM
COc1ccc2c(c1)C1=NN(/C(C)=C\C(C)=O)C(c3ccccc3)C1CC2 (configuration not stated)	Cruzain noTriton 25µM
Cc1c(Cc2ccccc2)sc(/N=C/c2ccc3ccccc3c2)c1C(N)=O	Cruzain noTriton 6.3µM
CCCOC(=O)CSc1ncnc2sc3c(c12)CCC(C)C3 (configuration not stated)	none
CC(=O)N1CC=C2C(C#N)=C(N)C(C#N)(C#N)C(CCc3ccccc3)C2C1 (configuration not stated)	none
CCCCCC(=O)Nc1nc(C)c(-c2csc(Nc3ccc(Cl)cc3)n2)s1	Cruzain noTriton 12.6µM
O=C(NCc1ccc(F)cc1)c1cc2c(s1)-c1ccccc1SC2	Cruzain noTriton inconclusive
COC(=O)C1CCN(C(c2ccccc2Cl)c2sc3nc(-c4ccco4)nn3c2O)CC1 (configuration not stated)	none
O=C(CSc1nc2ccccc2nc1Cc1ccccc1F)Nc1cccc(C(F)(F)F)c1	none
Cc1ccc(-c2cc(N)n3nc(-c4ccc(C)cc4)cc3n2)cc1	Cruzain noTriton inconclusive
O=C(Cc1ccc(S(=O)(=O)N2CCCC2)s1)Nc1nc2c(s1)CCCC2	Cruzain noTriton 20µM
CC1=C(C(=O)Nc2ccccc2C)C(c2cccs2)n2nc(SCc3ccccc3)nc2N1 (configuration not stated)	Cruzain noTriton 25.1µM
COc1cc(OC)c2c(=O)c(-c3ccccc3)coc2c1	none
CC(C)Sc1nc(SCC(=O)NCc2ccco2)c2c3c(sc2n1)COC(C)(C)C3	Cruzain Triton 25µM, Cruzain noTriton 25µM
CCN(CC)c1nc(SCC(=O)O)nc(N(CC)CC)n1	none
COc1ccccc1NS(=O)(=O)c1cc(NC(=O)c2ccncc2)ccc1N1CCOCC1	Cruzain noTriton inconclusive
Cc1cc(C)cc(-n2c(SCC(=O)Nc3ccc4c(c3)OCO4)nc3c([nH]c4ccccc43)c2=O)c1	Cruzain noTriton 6.3µM
Cc1ccc(C)c(N2CCN(C(=O)CCn3c(=O)c4cccn4c4cccnc43)CC2)c1	none
O=c1[nH]c2cc3c(cc2cc1CN(Cc1ccccc1)Cc1nnnn1Cc1ccco1)OCCO3	none
COc1cccc(-n2c(SCC(=O)Nc3sc4c(c3C(N)=O)CCC4)nc3ccccc3c2=O)c1	Cruzain noTriton 25.1µM
COc1ccccc1NC(=O)c1ccc2nc(-c3ccccc3)c(-c3ccccc3)nc2c1	Cruzain noTriton 31.6µM
O=C(c1ccc(CSc2nc3ccncc3n2Cc2cccc(F)c2)cc1)N1CCCCC1	none
COC(=O)c1cc2occc2n1Cc1nc(-c2ccccc2)oc1C	none
COc1ccc(C)cc1NC(=O)NCc1ccc2c(c1)CCN2C(=O)c1ccccc1	Cruzain noTriton 20µM
Cc1ccc(CNC(=O)C(=O)Nc2c3c(nn2-c2ccc(F)cc2)CSC3)cc1	Cruzain noTriton 13µM
Cc1ccc(C(=O)CSc2nc3cc(S(=O)(=O)N4CCOCC4)ccc3o2)cc1	none
CCc1ccc(NC(=O)CCCc2nnc3n(CC(C)C)c(=O)c4sccc4n23)cc1	none
Cc1cccc(N2CCN(c3cc(C)nc4c(-c5ccc(Cl)cc5)c(C)nn34)CC2C)c1 (configuration not stated)	none
COc1ccc(CNC(=O)Cn2c(=O)c3cccn3c3cccnc32)cc1	none
COc1ccc2c(c1)c1c(c(=O)n(-c3cccc(C)c3)c(=O)n1CC(=O)NCc1ccc(C)cc1)n2C	none
O=C(Nc1ccc2c(c1)OCO2)C1Cc2ccccc2CN1S(=O)(=O)c1cccs1 (configuration not stated)	Cruzain noTriton 25µM
C[N+](C)(C)c1nc(N)nc2c1ncn2[C@H]1O[C@@H](CO)[C@@H](O)[C@H]1O	none
COc1cc(OC)c(NC(=O)NCCn2nnc3cc(S(=O)(=O)N(C)C)ccc32)cc1Cl	none
CC1=NN(c2nc(-c3ccc(C)cc3)cs2)C(=O)C1N=Nc1ccc2ccccc2c1 (configuration not stated)	Cruzain noTriton 3.2µM
CC(C)(C)C(=O)NCCc1nc2ccccc2n1CCCCOc1ccccc1	none
CC(C)c1ccc(OCC(=O)NCC(c2ccc(Cl)cc2)N2CCOCC2)cc1 (configuration not stated)	Cruzain noTriton inconclusive
O=C(CNC(=O)c1ccc(Cl)cc1)OCc1cc(=O)n2ccsc2n1	none
COc1ccc(C2C(C(N)=O)=C(C)Nc3nc(CCCO)nn32)c(OC)c1 (configuration not stated)	none
Cc1cc(C)nc(N/N=C/C=C/c2ccccc2)n1	none

Assay outcomes (PubChem)
